This is an account of results in ChEMBL document CHEMBL1201862, “PubChem BioAssay data set” (2004).

The campaign covered roughly 58,000 sequences. About 4,100 (7.1%) were called active. Rule as the data show it: active = GI50 up to about 1.1 µM and inactive = higher. The list is a sample of the results. Measured potencies and affinities stand elsewhere.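 Growth conditions: 96-well plates. Treatment: test compound, 48 hours, 5 concentrations. Analysis: linear interpolation between bracketing concentrations; unreached endpoints set to highest concentration. GI50 = concentration required for 50% inhibition of growth.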

The test system of the test is U-251. In words: NCI tumour cell line growth inhibition, 48 h.
As to “[Bis(aminomethyl)diethylsilane]tetrachloroplatinum(IV), CHEMBL2146203”, the GI50 stood at 2 µM.
As to “[Bis(aminomethyl)pentamethylenesilane]tetrachloropaltinum(IV), CHEMBL2146204”, the GI50 was 2.94 µM.
Next, “[Bis(aminomethyl)tetramethylenesilane]tetrachloropaltinum(IV), CHEMBL2146189”: 3.59 µM; “[Bis(aminomethyl)ethylmethylsilane]tetrachloroplatinum(IV), CHEMBL2146192”: 6.07 µM.
Consider CISPLATIN, CHEMBL11359, for which the GI50 is 1.92 µM.
Consider “cis-Bis[[(trimethylsilyl)methyl]amino]tetrachloroplatinum(IV), CHEMBL2146191”, for which the GI50 was determined as 14.9 µM.
With “[Bis(aminomethyl)dimethylsilane]dichloroplatinum (II), CHEMBL2146201”, the GI50 is 33.5 µM.
As to “[Bis(aminomethyl)tetramethylenesilane]dichloropaltinum(II), CHEMBL2146205”, the GI50 came to 30.3 µM.
“[Bis(aminomethyl)dimethylsilane]tetrachloroplatinum(IV), CHEMBL2146190” displayed a GI50 of 9.42 µM.
“mu-(1,7-nanodiamine-N,N')bis-(cis-aminedichloroplatimum (II)), CHEMBL2146215” had a GI50 of 10.3 µM.
Regarding “[Bis(aminomethyl)pentamethylenesilane]dichloropaltinum(II), CHEMBL2146202”, the GI50 is 2.93 µM.
